Assay outcomes (PubChem BioAssay)
Shown are actives, neighbours in structure and some others; about 1.7% of the full set was active somewhere.
RGS4 inh: inhibitors of human regulator of G protein signaling 4 | Potency, µM (top dose mostly 114 µM), most hits filed as inhibitors | P49798 | 390,000 tested, 0.039% active | AID 504845 | Transcreener GDP fluorescence polarization, RGS4-accelerated GTP hydrolysis; also: nearly all actives have a fitted effect of over 75% in size
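MLSMR compounds (23 nl, pin-transferred) preincubated 10 min at room temperature with a 500nM (2x) first reagent, then RGS4 at 900nM (2x) plus Transcreener GDP mix added; fluorescence polarization (620/688 nm) read before and after 90 min at 30 °C.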
HEK293 tox: cytotoxicity in counter-screen for GLP-1R inverse agonists | Potency, µM (series often up to 38.3 µM), hits mostly inhibitors | 410,000 tested, 0.13% active | HEK293 cAMP-luciferase reporter cells, luminescence, 24 h;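 also: loss of luciferase light is scored as toxicity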
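Seeding density was 200 cells/uL; after overnight-length (12 h) culture, 23 nL compounds went on for 24 h at 37 °C. Readout used a luciferase detection reagent, luminescence taken after 12 min at room temperature.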
GLP-1R inv ag: inverse agonists of human GLP-1 receptor. P43220. HEK293 GLP-1R CRE-luciferase, luminescence, 24 h; GLP-1R form is constitutively active. Potency, µM (doses to about 38.3 µM), hits mostly inhibitors. 410,000 tested, 1.6% active; also: nearly all actives have a fitted effect of over 55% in size
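HEK293 cells stably co-expressing a cAMP-responsive luciferase reporter and constitutively active GLP-1R were seeded, incubated 12 h, then exposed to compounds for 24 h at 37 C. Luminescence was read 12 min after detection reagent; inverse agonists lower signal.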
PTHR1 agonist: activates the human parathyroid hormone receptor PTHR1; Q03431; HEK293 GP2 PTHR1 cells, GloSensor cAMP luminescence, 1 h; Potency, µM (doses to about 115 µM), actives largely listed as activators; 410,000 tested, 0.075% active; AID 743266; also: nearly all actives have a fitted effect of over 55% in size
Target sequence (Q03431 whole entry, looked up): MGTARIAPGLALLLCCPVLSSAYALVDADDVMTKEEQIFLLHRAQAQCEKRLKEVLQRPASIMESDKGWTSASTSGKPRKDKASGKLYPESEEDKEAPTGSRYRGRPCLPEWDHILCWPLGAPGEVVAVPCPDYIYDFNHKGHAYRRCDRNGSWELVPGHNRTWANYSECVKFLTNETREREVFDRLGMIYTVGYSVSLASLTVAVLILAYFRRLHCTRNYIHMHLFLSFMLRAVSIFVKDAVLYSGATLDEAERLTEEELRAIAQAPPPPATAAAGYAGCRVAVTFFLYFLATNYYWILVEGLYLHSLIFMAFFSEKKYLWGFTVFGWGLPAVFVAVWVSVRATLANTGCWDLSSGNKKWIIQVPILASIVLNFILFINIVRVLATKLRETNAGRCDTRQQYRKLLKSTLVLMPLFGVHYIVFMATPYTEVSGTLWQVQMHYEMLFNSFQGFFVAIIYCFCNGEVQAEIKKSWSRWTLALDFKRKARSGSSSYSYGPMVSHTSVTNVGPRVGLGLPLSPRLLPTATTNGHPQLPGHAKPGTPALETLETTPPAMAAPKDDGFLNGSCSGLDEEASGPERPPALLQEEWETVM
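HEK-293-derived GP2 cells expressing PTHR1 and a GloSensor cAMP reporter, 3,000/well, plated overnight, given luciferin plus IBMX (each 0.5 mM as added) for 1 h at 37 °C, then compound for 1 h at 37 °C. Luminescence was read after 15 min at room temperature.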
GLP1R ag: GLP-1 receptor (human) agonism. AID 624172. P43220. Potency, µM (doses to about 45.6 µM), hits mostly activators. HEK293 GLP-1R CRE-luciferase, luminescence, 4-6 h; cells express a hypersensitive GLP-1R form. 380,000 tested, 0.007% active
Hits are given with their value; - = inactive; ? = inconclusive; . = no result given; [ ] = remark or other dose. Calls follow the shape of the dose curve; as a rule, active = well fitted curve in the direction sought with a large enough effect; inconclusive = small, poorly fitted or top-dose-only effect, or another doubt; inactive = no such curve, though single readings can be large; an effect the other way counts as inactive or inconclusive.

SMILES	RGS4 inh	HEK293 tox	GLP-1R inv ag	PTHR1 agonist	GLP1R ag
Cc1cc(OCC(O)CN2CCc3ccccc3C2)ccc1Cl (stereo not given)	-	-	7.1µM	-	-
S=C(Nc1ccc(Cl)c(Cl)c1)NC1CCCCC1	-	12.6µM	-	-	-
CCN(Cc1nc(-c2ccc(Cl)cc2)no1)CC1CCCO1 (stereo not given)	-	-	1.3µM	-	-
COc1ccc(CN2C(=O)C(C)N(C(=O)c3c(F)cccc3F)c3ccccc32)cc1 (stereo not given)	-	-	?	-	-
CCc1nc(NC(C)(C)C)c2cnn(-c3ccccc3)c2n1	-	-	2µM	-	-
COc1ccc(-c2csc3ncnc(N4CCN(c5ccccc5OC)CC4)c23)cc1	-	-	10µM	-	-
O=C(c1cc2ccccc2o1)N1CCN(C/C=C/c2ccccc2)CC1	-	-	11.2µM	-	-
O=C1c2cccc(OCc3ccc(F)cc3)c2CCN1Cc1ccc(F)cc1	-	-	?	-	-
Cc1cc(C)cc(C(=O)NCC(=O)NNC(=O)CSc2ccccc2F)c1	-	-	-	-	-
Cc1ccc(NC(=S)NCCSc2ccc(Cl)cc2)cc1	-	?	?	-	-
Cc1cc(C)cc(OCCSc2nc3ccc(NC(=O)c4ccc5c(c4)OCO5)cc3s2)c1	-	-	-	-	.
O=C(Nc1cccc(Cl)c1)C1=Cc2cc(Cl)ccc2OC1	-	-	10µM	-	-
COc1cccc(CNC(=O)c2ccc3c(c2)nnn3C2CCCC2)c1	-	-	-	-	.
COc1cc(C)ccc1NC(=O)Cc1csc(NC(=O)Nc2ccccc2OC)n1	-	?	10µM	-	-
CC(=O)c1c(C)[nH]c(C(=O)OCC(=O)Nc2ccc3c(c2)OCCO3)c1C	-	-	-	-	-
Nc1ncnc(Nc2ccc(Cl)cc2)n1	.	.	.	.	-
CN(C)c1ccc(C(=O)Nc2nc3c(s2)CCCC3)cc1	-	-	11.2µM	-	-
COc1cc(OC)cc(C(=O)Nc2ccc3nc(N4CCCCC4)cc(C)c3c2)c1	-	-	11.2µM	-	.
O=C(CSc1nnc(-c2cccc(Cl)c2)o1)N1CCc2ccccc21	-	-	-	-	.
OCCNc1nc(Nc2ccccc2)nc2ccccc12	-	-	7.1µM	-	-
CC1CCC(NC(=O)c2[nH]c(C(F)(F)F)nc2-c2ccccc2)CC1 (stereo not given)	.	-	?	-	-
O=C(COC(=O)c1ccc2[nH]c3c(c2c1)CCCC3)Nc1ccccc1Cl	-	-	-	-	-
CC(C)c1ccc2c(c1)CCC1C(C)(CN)CCCC21C (stereo not given)	-	?	5.62µM	-	-
O=C(c1ccco1)N1c2ccccc2Sc2ccccc21	-	-	?	-	-
Cc1cc(O)c(-c2cc(C(=O)Nc3ccc(S(=O)(=O)N4CCOCC4)cc3)[nH]n2)cc1C	-	-	-	?	-
SMILES	RGS4 inh	HEK293 tox	GLP-1R inv ag	PTHR1 agonist	GLP1R ag
Cc1ccc(Cn2nc(C)c(C(=O)NCC(c3ccc(F)cc3)N3CCOCC3)c2Cl)cc1 (stereo not given)	-	-	?	-	-
Cc1cccc(-c2cccc(NC(=O)C3CCCN(C(=O)c4cccnc4)C3)c2)c1 (stereo not given)	-	-	?	-	-
Cc1c(C)n(Cc2ccccc2)c2ccc(C(=O)NCCN3CCOCC3)cc12	-	-	?	-	-
Cc1ccc(CNC(=O)CCCCCn2c(=O)c3sccc3n(CC(=O)N3CCCCC3C)c2=O)cc1 (stereo not given)	-	-	-	-	.
CN(C)C(=S)Nc1nc2ccccc2s1	?	?	0.63µM	-	-
CN(C)c1ccc(C2CNC(c3ccc(Cl)c([N+](=O)[O-])c3)c3[nH]c4ccccc4c32)cc1 (stereo not given)	-	-	4.5µM	-	-
CN1CCN(C(=O)CCCN2C(=O)/C(=C/c3cccc(Br)c3)SC2=S)CC1	-	?	10µM	-	-
O=C(Nc1cccc(C(F)(F)F)c1)c1ccc2snnc2c1	-	-	-	-	-
CCN(CC)S(=O)(=O)c1cccc(NC(=O)Nc2cccc(C(F)(F)F)c2)c1	-	?	7.9µM	-	-
